These results are taken from PubChem BioAssay (EPA / NIEHS).

Inconclusive results are not listed. Activity calls are given as the source filed them. The calls were made as follows, unless noted: active = hit-call score of the fitted dose curve at least 0.9, where 1 is the maximum; inactive = score below 0.9.

Test [1] deals with Paired box protein Pax-6 (Homo sapiens) (UniProt P26367). The test is described as follows: ATG_Pax6_CIS: Attagene CIS-FACTORIAL HepG2 Assay for human Paired Box 6 (PAX6) (AID 2282956). The settings on record: HepG2 CIS-FACTORIAL PAX6 reporter transcription, RNA readout; actives raise or lower the signal. In short, it runs like this:
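Fluorescent RT-PCR products separated by capillary electrophoresis report PAX6-linked promoter mRNA in HepG2 cells 24 h post-dose. Curves fitted bidirectionally, DMSO as negative control.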

The nature of test [2]: ATG_PPRE_CIS: Attagene CIS-FACTORIAL HepG2 Assay for human Peroxisome Proliferator-activated Response Element (PPRE) (AID 2282958). The note with it: HepG2 PPRE cis-element reporter, Attagene transcription factor profiling; actives raise or lower the signal. Put shortly: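 HepG2 cells transiently transfected with multiplexed cis-element reporter units measure endogenous transcription factor activity. After 24 h compound exposure, reporter mRNA is quantified by RT-PCR, 6-FAM labeling, HpaI digestion and capillary electrophoresis; bidirectional fits are made against DMSO baseline.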

Test [3] can be described thus: ATG_RORE_CIS: Attagene CIS-FACTORIAL HepG2 Assay for human RAR-related Orphan Receptor Element (RORE) (AID 2282959). The settings on record: HepG2 Attagene cis-factorial RORE reporter, mRNA; actives raise or lower the signal. In short, it runs like this: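 HepG2 cells transiently transfected with multiple cis-element reporter transcription units, exposed to chemical for 24 h. Reporter mRNA quantified by RT-PCR, 6-FAM primer-extension labeling, HpaI digestion and capillary electrophoresis; bidirectional fit versus DMSO baseline.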

The nature of test [4]: ATG_Sox_CIS: Attagene CIS-FACTORIAL HepG2 Assay for human SRY-box transcription factor (SOX) (AID 2282960). The note with it: HepG2 Attagene cis-factorial SOX reporter, mRNA; actives raise or lower the signal. In short, it runs like this:
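HepG2 cells transiently transfected with cis-element-driven multiple reporter transcription units, dosed 24 h; reporter mRNA measured by RT-PCR, FAM labelling, HpaI digestion and capillary electrophoresis. Bidirectional fit versus DMSO baseline.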

Test [5] can be described thus: ATG_SREBP_CIS: Attagene CIS-FACTORIAL HepG2 Assay for human Sterol Regulatory Element Binding (SREBP) (AID 2282962). The note with it: HepG2 Attagene cis-factorial SREBP reporter, mRNA; actives raise or lower the signal. In short, it runs like this:
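Endogenous factor activity is measured in HepG2 through multiplexed reporter units under cis-element control. Following a 24 h incubation, reporter transcripts are reverse-transcribed, PCR-amplified and sized by capillary electrophoresis; activity is fitted in both directions relative to DMSO.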

For test [6], the target named is Signal transducer and activator of transcription 3 (Homo sapiens) (UniProt P40763). Briefly: ATG_STAT3_CIS: Attagene CIS-FACTORIAL HepG2 Assay for human Signal Transducer and Activator of Transcription 3 (STAT3) (AID 2282963). The note with it: HepG2, Attagene cis-factorial STAT3 reporter transcription; actives raise or lower the signal. In short, it runs like this:
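Uses human liver HepG2 transiently carrying cis-regulated reporter transcription units. Following 24 h dosing, reporter mRNA induction was detected by RT-PCR and capillary electrophoresis, analysed bidirectionally versus DMSO.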

A short description of test [7]: ATG_TA_CIS: Attagene CIS-FACTORIAL HepG2 Assay for human TA Basal Promoter (AID 2282964). The note with it: HepG2 Attagene CIS-factorial TA basal promoter reporter; actives raise or lower the signal. Put shortly:
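Cis-factorial format in HepG2: reporters report endogenous factors, not chimeric Gal4 fusions. After 24 h treatment, reporter transcripts were measured by RT-PCR-capillary electrophoresis fluorescence, analysed bidirectionally versus DMSO.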

Test [8] can be described thus: ATG_TCF_b_cat_CIS: Attagene CIS-FACTORIAL HepG2 Assay for human T-Cell-Factor with beta-catenin (TCF/b-cat) (AID 2282965). The note with it: HepG2 TCF/beta-catenin cis-reporter transcription, actives raise or lower the signal. In short, it runs like this:
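Using capillary electrophoresis as the read-out, labelled reporter cDNA fragments from transiently transfected HepG2 were sized and quantified. Exposure lasted 24 hours; activity in either direction was referenced to DMSO.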

Test [9] can be described thus: ATG_TAL_CIS: Attagene CIS-FACTORIAL HepG2 Assay for human TAL Basal Promoter (AID 2282966).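 Also: background control endpoint measuring basal TAL promoter reporter mRNA not a specific factor.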 The settings on record: HepG2 Attagene cis-factorial TAL promoter reporter; actives raise or lower the signal. In short, it runs like this: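 Background-control endpoint: basal TAL promoter reporter transcripts in transiently transfected HepG2, measured 24 h after dosing. Read-out by RT-PCR with fluorescent primer extension and capillary electrophoresis; gain or loss of signal fitted relative to DMSO.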

Test [10] in a line: ATG_TGFb_CIS: Attagene CIS-FACTORIAL HepG2 Assay for human Transforming Growth Factor (TGF) (AID 2282967). The settings on record: HepG2 Attagene CIS TGFb reporter, mRNA transcription; actives raise or lower the signal. Put shortly: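 Multiplexed cis-reporter HepG2 system, 24 h treatment; mRNA induction read by fluorescence after RT-PCR and CE; DMSO negative control, bidirectional curve fitting.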

The nature of test [11]: ATG_VDRE_CIS: Attagene CIS-FACTORIAL HepG2 Assay for human Vitamin D Receptor Element (VDRE) (AID 2282968). The settings on record: HepG2 VDRE cis-reporter transcription, actives raise or lower the signal. In short, it runs like this: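 Transfected HepG2 reporter cells, chemical treatment 24 h. RNA isolated, cDNA amplified with reporter-specific primers, products analysed by capillary electrophoresis. Endpoint fitted in both directions versus DMSO.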

In test [12] the target is Nuclear receptor subfamily 1 group I member 3 (Homo sapiens) (UniProt Q14994). The test is described as follows: ATG_CAR_TRANS: Attagene TRANS-FACTORIAL HepG2 Assay for human Constitutive Androstane Receptor (CAR) (AID 2282969; active = hit-call score of the fitted dose curve at least 0.9, where 1 is the maximum;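 also: activators raise reporter mRNA above DMSO so AC50 marks induction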). The note with it: HepG2 Attagene TRANS-FACTORIAL CAR reporter. In short, it runs like this:
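Steps: transient transfection of HepG2 with multiple GAL4-UAS reporter units; 24 h compound incubation; RNA isolation, RT-PCR, 6-FAM primer extension, HpaI digest; capillary electrophoresis. Gain-of-signal relative to DMSO negative control.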

Test [13] addresses Steroid hormone receptor ERR1 (Homo sapiens) (UniProt P11474). The test is described as follows: ATG_ERRa_TRANS: Attagene TRANS-FACTORIAL HepG2 Assay for human Estrogen-Related Receptor alpha (ERRa) (AID 2282971; active = hit-call score of the fitted dose curve at least 0.9, where 1 is the maximum). The note with it: HepG2 Attagene TRANS reporter, ERRa transactivation. In short, it runs like this:
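Reporter transcripts from ERRa-Gal4 chimera activity measured in transiently transfected human HepG2 cells 24 hours after dosing, using RT-PCR with 6-FAM primer extension, HpaI digestion and capillary electrophoresis; DMSO is baseline.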

For test [14], the target named is X-box-binding protein 1 (Homo sapiens) (UniProt P17861). Briefly: ATG_Xbp1_CIS: Attagene CIS-FACTORIAL HepG2 Assay for human X-box Binding Protein 1 (XBP1) (AID 2282972). The note with it: HepG2 XBP1 cis-element reporter, Attagene multiplex; actives raise or lower the signal. Put shortly:
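Multiplexed cis-reporter readout in transfected HepG2 liver cells. Exposure lasted 24 hours. Activity in either direction was fitted against DMSO as negative control and baseline.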

Test [15] can be described thus: ATG_M_19_TRANS: Attagene TRANS-FACTORIAL HepG2 Assay for M19 Transcription Factor (Internal Marker) (AID 2282974; active = hit-call score of the fitted dose curve at least 0.9, where 1 is the maximum). The settings on record: HepG2 Attagene TRANS-FACTORIAL M19 internal marker reporter. In short, it runs like this: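 HepG2 cells transiently transfected with multiple GAL4-UAS reporter transcription units were exposed to chemicals for 24 h. Reporter mRNA was read by RT-PCR, 6-FAM primer extension, HpaI digestion and capillary electrophoresis; gain of signal fitted relative to DMSO.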

Test [16] can be described thus: ATG_GAL4_TRANS: Attagene TRANS-FACTORIAL HepG2 Assay for GAL4 (Internal Marker) (AID 2282976; active = hit-call score of the fitted dose curve at least 0.9, where 1 is the maximum). The note with it: HepG2 Attagene TRANS GAL4 internal marker reporter. Put shortly:
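In transfected human HepG2 liver cells dosed 24 h, GAL4 reporter mRNA serves as a baseline marker. Detection by RT-PCR with fluorescent capillary electrophoresis, activity fitted upward relative to DMSO.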

Test [17] addresses Estrogen-related receptor gamma (Homo sapiens) (UniProt P62508). The test is described as follows: ATG_ERRg_TRANS: Attagene TRANS-FACTORIAL HepG2 Assay for human Estrogen-Related Receptor gamma (ERRg) (AID 2282977; active = hit-call score of the fitted dose curve at least 0.9, where 1 is the maximum;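 also: hits increase reporter signal over DMSO so potencies reflect activators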). The note with it: HepG2 Attagene TRANS reporter, ERRg transactivation. In short, it runs like this: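 Exogenous NR-Gal4 chimera activity was assessed in HepG2 cells bearing transfected GAL4-UAS reporters. After 24 h dosing, total RNA underwent RT-PCR, fluorescent primer extension and HpaI digestion before capillary electrophoresis, with gain of signal scored against DMSO.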

Test [18] deals with Estrogen receptor (Homo sapiens) (UniProt P03372). The test is described as follows: ATG_ERa_TRANS: Attagene TRANS-FACTORIAL HepG2 Assay for human Estrogen Receptor alpha (ERa) (AID 2282970; active = hit-call score of the fitted dose curve at least 0.9, where 1 is the maximum). The note with it: HepG2 Attagene TRANS ERa GAL4 reporter, mRNA. In short, it runs like this:
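Reporter transcripts were measured 24 h after dosing by RT-PCR with fluorescent primer extension and capillary electrophoresis. The system is transiently transfected HepG2 expressing exogenous NR-Gal4 chimeras driving GAL4-UAS reporters; DMSO is the baseline.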

Test [19] can be described thus: ATG_PXRE_CIS: Attagene CIS-FACTORIAL HepG2 Assay for human Pregnane X Receptor Element (PXRE) (AID 2282957). The settings on record: HepG2 Attagene CIS-FACTORIAL PXRE reporter, mRNA; actives raise or lower the signal. Put shortly: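 Reporter transcripts under endogenous PXR-responsive cis-regulation quantified from total RNA of transfected HepG2 cells 24 h post-dosing, via RT-PCR with fluorescent primer extension and capillary electrophoresis. Gain or loss of signal fitted against DMSO baseline.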

Chain of Paired box protein Pax-6 (Homo sapiens) (P26367 whole entry, looked up): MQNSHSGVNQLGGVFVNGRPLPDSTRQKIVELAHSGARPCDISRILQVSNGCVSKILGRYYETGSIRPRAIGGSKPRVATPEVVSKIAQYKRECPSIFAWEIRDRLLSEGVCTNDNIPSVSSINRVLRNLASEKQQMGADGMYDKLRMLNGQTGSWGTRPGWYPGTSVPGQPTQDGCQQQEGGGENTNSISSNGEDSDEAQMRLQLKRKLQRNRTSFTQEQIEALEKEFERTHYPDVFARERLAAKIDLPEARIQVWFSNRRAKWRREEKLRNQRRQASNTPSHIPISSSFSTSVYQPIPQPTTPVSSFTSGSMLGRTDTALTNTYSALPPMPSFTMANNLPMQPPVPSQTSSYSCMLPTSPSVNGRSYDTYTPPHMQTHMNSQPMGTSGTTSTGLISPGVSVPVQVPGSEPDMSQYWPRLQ
Chain of X-box-binding protein 1 (Homo sapiens) (P17861 whole entry, looked up): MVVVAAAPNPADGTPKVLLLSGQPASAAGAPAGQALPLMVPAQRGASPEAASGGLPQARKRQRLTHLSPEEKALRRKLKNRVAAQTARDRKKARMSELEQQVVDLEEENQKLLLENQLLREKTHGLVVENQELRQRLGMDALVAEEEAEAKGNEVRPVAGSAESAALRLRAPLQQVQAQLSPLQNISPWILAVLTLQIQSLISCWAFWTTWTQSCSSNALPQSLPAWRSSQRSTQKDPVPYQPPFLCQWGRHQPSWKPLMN
Chain of Nuclear receptor subfamily 1 group I member 3 (Homo sapiens) (Q14994 whole entry, looked up, the tested form may be a part): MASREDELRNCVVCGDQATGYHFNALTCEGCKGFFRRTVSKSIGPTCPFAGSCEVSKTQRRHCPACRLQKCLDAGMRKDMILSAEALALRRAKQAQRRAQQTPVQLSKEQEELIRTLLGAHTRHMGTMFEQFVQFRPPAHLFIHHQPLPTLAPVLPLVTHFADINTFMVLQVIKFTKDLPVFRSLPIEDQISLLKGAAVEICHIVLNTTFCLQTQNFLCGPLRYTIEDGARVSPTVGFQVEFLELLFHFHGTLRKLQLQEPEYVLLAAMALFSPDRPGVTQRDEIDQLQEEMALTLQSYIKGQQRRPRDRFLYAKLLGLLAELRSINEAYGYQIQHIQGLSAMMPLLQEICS
Chain of Signal transducer and activator of transcription 3 (Homo sapiens) (P40763 whole entry, looked up): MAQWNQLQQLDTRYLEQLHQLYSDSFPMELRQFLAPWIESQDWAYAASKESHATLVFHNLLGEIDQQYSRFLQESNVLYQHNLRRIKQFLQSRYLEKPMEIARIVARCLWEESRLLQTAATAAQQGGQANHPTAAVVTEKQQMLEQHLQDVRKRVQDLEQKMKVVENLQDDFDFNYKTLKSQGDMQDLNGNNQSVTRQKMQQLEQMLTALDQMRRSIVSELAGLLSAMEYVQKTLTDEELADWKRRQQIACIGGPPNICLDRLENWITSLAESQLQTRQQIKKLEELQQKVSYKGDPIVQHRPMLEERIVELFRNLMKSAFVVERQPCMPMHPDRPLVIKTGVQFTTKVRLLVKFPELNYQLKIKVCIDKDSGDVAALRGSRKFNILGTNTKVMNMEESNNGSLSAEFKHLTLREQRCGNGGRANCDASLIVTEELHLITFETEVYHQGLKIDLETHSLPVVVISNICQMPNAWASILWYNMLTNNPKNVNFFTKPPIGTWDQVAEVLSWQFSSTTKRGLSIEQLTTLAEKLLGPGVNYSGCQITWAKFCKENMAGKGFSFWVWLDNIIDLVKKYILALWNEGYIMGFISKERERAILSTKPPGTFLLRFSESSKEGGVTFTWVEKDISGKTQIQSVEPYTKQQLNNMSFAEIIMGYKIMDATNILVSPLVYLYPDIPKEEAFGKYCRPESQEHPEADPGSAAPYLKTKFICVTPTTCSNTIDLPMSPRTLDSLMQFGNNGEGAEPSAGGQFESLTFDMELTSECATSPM
Chain of Estrogen-related receptor gamma (Homo sapiens) (P62508 whole entry, looked up, the tested form may be a part): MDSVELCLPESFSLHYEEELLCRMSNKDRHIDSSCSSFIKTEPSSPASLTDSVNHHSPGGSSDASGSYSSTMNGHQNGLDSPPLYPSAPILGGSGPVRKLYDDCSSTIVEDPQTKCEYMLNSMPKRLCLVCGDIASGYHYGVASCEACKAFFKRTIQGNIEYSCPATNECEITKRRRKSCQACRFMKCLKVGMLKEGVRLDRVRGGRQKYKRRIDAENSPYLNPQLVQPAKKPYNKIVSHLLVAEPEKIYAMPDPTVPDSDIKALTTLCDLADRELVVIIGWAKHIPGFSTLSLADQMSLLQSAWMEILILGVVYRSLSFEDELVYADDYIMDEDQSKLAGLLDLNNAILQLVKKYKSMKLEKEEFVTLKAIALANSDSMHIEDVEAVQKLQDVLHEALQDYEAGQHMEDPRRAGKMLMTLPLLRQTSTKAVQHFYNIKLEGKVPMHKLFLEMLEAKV
Chain of Estrogen receptor (Homo sapiens) (P03372 whole entry, looked up, the tested form may be a part): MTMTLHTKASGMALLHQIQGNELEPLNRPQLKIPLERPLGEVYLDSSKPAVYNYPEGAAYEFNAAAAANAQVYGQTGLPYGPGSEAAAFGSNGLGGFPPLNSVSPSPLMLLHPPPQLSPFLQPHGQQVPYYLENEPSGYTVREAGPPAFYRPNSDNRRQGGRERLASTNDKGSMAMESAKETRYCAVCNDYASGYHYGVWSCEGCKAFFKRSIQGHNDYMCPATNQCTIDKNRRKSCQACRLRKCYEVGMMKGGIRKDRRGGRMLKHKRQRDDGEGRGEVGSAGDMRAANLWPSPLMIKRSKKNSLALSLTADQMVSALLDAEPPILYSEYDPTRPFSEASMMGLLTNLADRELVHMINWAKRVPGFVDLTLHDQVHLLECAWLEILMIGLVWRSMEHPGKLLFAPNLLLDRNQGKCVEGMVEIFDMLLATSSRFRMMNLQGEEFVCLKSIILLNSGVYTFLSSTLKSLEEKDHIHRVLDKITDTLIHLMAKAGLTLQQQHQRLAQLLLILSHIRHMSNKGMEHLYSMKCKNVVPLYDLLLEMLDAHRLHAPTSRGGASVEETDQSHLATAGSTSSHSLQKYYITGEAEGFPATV
Chain of Steroid hormone receptor ERR1 (Homo sapiens) (P11474 whole entry, looked up, the tested form may be a part): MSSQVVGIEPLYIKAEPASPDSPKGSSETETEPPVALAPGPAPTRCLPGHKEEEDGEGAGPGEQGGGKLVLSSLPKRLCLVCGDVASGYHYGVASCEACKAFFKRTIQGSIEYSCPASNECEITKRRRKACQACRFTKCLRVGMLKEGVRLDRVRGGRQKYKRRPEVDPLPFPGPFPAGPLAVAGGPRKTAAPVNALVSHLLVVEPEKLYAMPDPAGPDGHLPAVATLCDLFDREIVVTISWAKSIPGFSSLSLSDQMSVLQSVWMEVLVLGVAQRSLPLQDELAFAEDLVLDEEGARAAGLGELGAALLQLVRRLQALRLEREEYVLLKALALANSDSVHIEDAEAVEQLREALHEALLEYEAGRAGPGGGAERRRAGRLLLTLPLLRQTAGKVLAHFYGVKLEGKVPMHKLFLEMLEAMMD

The AC50 is the concentration at which the activity in the assay is half-maximal. As for `CNCc1ccc(NC(=O)c2c[nH]c3c2C(=O)CCC3)cc1`, the result in [1], in [2], in test [3], in test [4], in test [5] and in test [6] was inactive. The molecule was called inactive in test [7], in test [9], in [10], in test [11], in test [12] and in test [13]. Besides, the outcome in test [14], in [15], in [16] and in test [17] was inactive. In test [8], the AC50 is 24.1 µM (active).

For `CCOC(=O)COc1ccc2c(c1)CC(NCC(O)c1cccc(Cl)c1)CC2` (stereo not given), the molecule was called inactive in test [1], in test [2], in test [3], in test [4], in [5] and in test [6]. The outcome in [7], in test [9], in test [10], in [11], in test [12] and in test [14] was inactive. Also, the result in [15] and in test [17] was inactive. The AC50 in test [8] is 33 µM (active); in [18], 47.1 µM (active).

On to `CCOCCO`, for which the outcome in test [1], in test [19], in test [3], in test [4], in test [5] and in [6] was inactive. For the same molecule, the call in test [7], in [8], in test [9], in test [10], in test [11] and in [14] was inactive.

With `CC(C)CCCCCCCOC(=O)CCCCC(=O)OCCCCCCCC(C)C`, the molecule was called inactive in test [1], in test [2], in [3], in [4], in test [5] and in [6]. Further, the molecule was classed as inactive in [7], in test [8], in test [9], in test [10], in [11] and in [12]. The call in test [14], in test [15] and in [16] was inactive.
